Active and inactive are the calls of the source.

In PubChem BioAssay one finds composite z-score and z-score data, which are given here for 15 molecules.

Assay [1] relates to PRMT1 (protein arginine N-methyltransferase 1). In words: PRMT1 binders on small-molecule microarrays, primary screen, biochemical, small-molecule microarray, 635 nm fluorescence (AID 1088).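 Further: binding of Prmt1 protein to compounds spotted on small-molecule microarray slides.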 The note with it: small-molecule microarray binding, higher = more signal.
The nature of assay [2]: yeast growth modulation, basal conditions, primary screen, YJM789 clinical isolate, OD600, 24 h (AID 1089).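 Further: growth of clinical yeast isolate S. cerevisiae YJM 789 seeded 1000 cells per well; test concentration not given here.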 The note with it: S. cerevisiae YJM789 growth, higher = more signal, called active from +8 up or from −8 down.
Assay [3] is described as follows: fission yeast growth modulation, primary screen, strain 972, OD600, 24 h, no modulator (AID 1090).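 Further: basal condition with compound alone and no growth modifier present; test concentration not given here.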 Conditions: S. pombe 972 growth, higher = more signal, called active from +8 up or from −8 down.
The nature of assay [4]: S. cerevisiae growth modulation with rapamycin, primary screen, strain BY4716, OD600, 96 h (AID 1091). Further: test concentration not given here. Conditions: higher = more signal, called active from +8 up or from −8 down.
Assay [5] deals with Torsin-1A-interacting protein 2 (Homo sapiens) (UniProt Q8NFQ8). In words: LULL1 binders on small-molecule microarray, primary screen, cell lysate, human LULL1 lysate, 635/667 nm fluorescence (AID 1092).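 Further: probe is lysate of COS7 cells overexpressing human LULL1; score merges per-feature 667 nm fluorescence with signal-to-noise.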 The note with it: hLULL1 lysate binding, 635 nm fluorescence, higher = more signal.
Assay [6] is described as follows: E. coli growth modulation, two-sided OD650, primary screen, E. coli filamentation project, strain DRC41, 24 h (AID 1093).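 Further: MC1000 strain lacking acrAB efflux and sulA so SOS filamentation is blocked; test concentration not given here.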 Conditions: OD650, 24 h, higher = more signal, called active from +8 up or from −8 down.
Assay [7] is described as follows: small-molecule microarray binders of probe aLefty2, primary screen, biochemical, biotinylated probe, 635/667 nm fluorescence (AID 1094).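 Further: score merges spot fluorescence near 667 nm with spot signal-to-noise ratio.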 The note with it: higher = more signal.
The subject of assay [8] is Noggin (protein binding on small-molecule microarray). In words: Noggin binders on small-molecule microarray, primary screen, biochemical, 635/667 nm fluorescence (AID 1095).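 Further: score merges 667 nm feature fluorescence with signal to noise over triplicate slides.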 Conditions: 635 nm fluorescence, higher = more signal.
Assay [9] has as its target Neurogenic locus notch homolog protein 3 (Homo sapiens) (UniProt Q9UM47). Put plainly: NOTCH3 binders on small-molecule microarray, primary screen, biochemical, 635/667 nm fluorescence (AID 1096). The note with it: NOTCH3 binding, 635 nm fluorescence, higher = more signal.
Assay [10] in a line: small-molecule microarray binders of probe aEGFR, primary screen, biochemical, biotinylated probe, 635/667 nm fluorescence (AID 1097).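 Further: probe is a biotinylated anti-EGFR antibody binding compounds printed on slides; score combines fluorescence near 667 nm and signal to noise of each spot.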 Conditions: higher = more signal.

Sequence of Torsin-1A-interacting protein 2 (Homo sapiens) (Q8NFQ8 whole entry, looked up): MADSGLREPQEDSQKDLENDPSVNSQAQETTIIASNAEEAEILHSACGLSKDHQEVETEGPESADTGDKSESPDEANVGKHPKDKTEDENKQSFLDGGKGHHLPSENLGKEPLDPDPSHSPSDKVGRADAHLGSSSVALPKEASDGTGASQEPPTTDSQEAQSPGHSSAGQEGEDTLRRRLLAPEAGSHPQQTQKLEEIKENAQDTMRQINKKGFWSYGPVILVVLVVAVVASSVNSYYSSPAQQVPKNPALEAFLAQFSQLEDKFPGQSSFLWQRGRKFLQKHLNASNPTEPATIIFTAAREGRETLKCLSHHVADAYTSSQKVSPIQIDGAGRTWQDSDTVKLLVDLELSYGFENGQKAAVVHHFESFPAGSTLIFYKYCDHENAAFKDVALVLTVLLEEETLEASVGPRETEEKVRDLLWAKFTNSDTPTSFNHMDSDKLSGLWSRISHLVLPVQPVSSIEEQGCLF
Sequence of Neurogenic locus notch homolog protein 3 (Homo sapiens) (Q9UM47 whole entry, looked up): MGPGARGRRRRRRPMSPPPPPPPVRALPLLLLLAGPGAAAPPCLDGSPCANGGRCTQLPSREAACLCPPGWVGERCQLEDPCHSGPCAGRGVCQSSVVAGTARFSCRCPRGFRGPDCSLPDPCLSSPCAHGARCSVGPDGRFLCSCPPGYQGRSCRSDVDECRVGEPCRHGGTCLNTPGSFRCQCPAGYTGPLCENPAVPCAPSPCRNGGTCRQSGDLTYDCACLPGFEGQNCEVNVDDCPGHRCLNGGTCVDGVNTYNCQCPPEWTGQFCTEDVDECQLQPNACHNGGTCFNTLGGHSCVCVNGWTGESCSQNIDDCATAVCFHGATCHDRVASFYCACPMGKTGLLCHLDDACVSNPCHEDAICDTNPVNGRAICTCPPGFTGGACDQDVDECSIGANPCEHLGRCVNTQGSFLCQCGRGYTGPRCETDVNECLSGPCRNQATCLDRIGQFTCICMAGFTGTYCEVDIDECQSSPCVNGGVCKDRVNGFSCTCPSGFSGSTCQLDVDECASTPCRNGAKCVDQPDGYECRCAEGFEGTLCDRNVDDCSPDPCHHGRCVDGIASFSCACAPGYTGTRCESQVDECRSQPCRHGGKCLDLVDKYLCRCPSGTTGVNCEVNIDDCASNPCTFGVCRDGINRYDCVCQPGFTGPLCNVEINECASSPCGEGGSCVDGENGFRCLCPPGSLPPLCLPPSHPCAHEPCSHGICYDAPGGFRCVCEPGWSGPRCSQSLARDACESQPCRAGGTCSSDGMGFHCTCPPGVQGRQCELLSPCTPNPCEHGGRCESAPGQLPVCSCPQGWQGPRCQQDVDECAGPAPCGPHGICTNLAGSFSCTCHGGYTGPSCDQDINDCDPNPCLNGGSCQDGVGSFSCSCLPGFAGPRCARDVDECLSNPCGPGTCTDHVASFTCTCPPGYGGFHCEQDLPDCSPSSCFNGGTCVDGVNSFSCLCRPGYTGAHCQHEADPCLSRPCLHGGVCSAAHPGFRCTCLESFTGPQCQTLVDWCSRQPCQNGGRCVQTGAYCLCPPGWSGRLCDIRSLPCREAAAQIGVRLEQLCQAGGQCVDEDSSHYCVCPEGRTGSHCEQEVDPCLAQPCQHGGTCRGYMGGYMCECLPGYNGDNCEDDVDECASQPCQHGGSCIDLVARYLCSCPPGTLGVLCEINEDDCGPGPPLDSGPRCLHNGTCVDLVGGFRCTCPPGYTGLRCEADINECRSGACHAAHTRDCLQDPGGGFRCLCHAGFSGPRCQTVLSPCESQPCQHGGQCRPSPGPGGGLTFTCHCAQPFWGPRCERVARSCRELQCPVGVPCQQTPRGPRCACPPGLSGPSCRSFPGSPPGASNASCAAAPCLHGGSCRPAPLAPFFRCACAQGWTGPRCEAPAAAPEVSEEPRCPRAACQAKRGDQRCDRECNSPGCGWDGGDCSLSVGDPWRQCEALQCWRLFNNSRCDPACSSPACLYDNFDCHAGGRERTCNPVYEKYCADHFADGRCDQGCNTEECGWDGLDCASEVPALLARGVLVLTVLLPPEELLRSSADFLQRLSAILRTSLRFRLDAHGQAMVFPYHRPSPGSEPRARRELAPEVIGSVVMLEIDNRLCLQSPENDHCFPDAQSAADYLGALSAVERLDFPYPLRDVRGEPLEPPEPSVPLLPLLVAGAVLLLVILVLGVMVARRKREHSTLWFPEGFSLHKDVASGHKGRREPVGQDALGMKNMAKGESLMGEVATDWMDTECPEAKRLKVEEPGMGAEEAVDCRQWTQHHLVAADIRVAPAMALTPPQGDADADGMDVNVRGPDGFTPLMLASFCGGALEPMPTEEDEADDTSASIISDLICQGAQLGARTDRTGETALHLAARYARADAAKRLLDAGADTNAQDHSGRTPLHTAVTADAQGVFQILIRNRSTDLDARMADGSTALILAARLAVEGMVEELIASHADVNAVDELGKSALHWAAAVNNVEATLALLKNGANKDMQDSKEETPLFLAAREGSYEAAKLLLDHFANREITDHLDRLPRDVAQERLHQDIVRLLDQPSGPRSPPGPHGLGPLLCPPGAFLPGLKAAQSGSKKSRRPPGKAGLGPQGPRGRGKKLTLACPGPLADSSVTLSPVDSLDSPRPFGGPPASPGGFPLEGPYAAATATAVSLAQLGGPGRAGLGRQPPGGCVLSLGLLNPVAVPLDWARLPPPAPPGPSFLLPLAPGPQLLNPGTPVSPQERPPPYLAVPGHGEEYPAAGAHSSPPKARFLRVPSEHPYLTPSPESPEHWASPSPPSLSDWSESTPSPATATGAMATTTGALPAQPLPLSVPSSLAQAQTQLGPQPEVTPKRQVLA

In the case of `O=C1N(CCS(=O)(=O)c2ccccc2)Cc2ccccc2[C@@H]2OC(c3ccc(OCCCO)cc3)=N[C@]12CCS(=O)(=O)c1ccccc1`, the composite z-score in assay [1] came out at 1.53; in assay [5], 3.23; in [7], 0.338; in assay [8] it was 1.06; in [9], 1.02; in [10] it was 0.266. For the same molecule, the z-score in assay [2] is 2.61 (inactive); in [3], 1.97 (inactive); in [4], 6.29 (inactive); in assay [6], 0.833 (inactive).

With `O=C1O[C@H](c2ccccc2)[C@H](c2ccccc2)N2[C@H]1[C@@H](C(=O)N1CCCCCCC1)[C@]1(C(=O)Nc3ccc(C#CC4(O)CCCCCC4)cc31)[C@H]2c1ccc(O)cc1`, the composite z-score in assay [1] turned out to be 1.54; in assay [5] it was 3.97; in assay [7] it was 1.65; in assay [8] it was 1.78; in assay [9] it was 1.06; in [10], 1.35. The z-score was 0.666 (inactive) in assay [2], 0.73 (inactive) in [3], 1.19 (inactive) in assay [4] and 0.408 (inactive) in assay [6].

With `CCN(CC)c1ccc(N2CC=CC34O[C@@H]5C=CCCOC(=O)C5[C@H]3C(=O)N(CCO)[C@@H]4C2=O)cc1` (stereo not given in full), the composite z-score was -1.15 in assay [1]; -0.66 in assay [5]; -0.235 in assay [7]; -1.42 in assay [8]; -0.477 in [9]; -0.201 in [10]. Also, the z-score in assay [2] was -0.562 (inactive); in [3], -1.07 (inactive); in assay [4], -0.315 (inactive); in [6] it was 0.701 (inactive).

As to `O=C1O[C@H](c2ccccc2)[C@H](c2ccccc2)N2[C@H]1[C@@H](C(=O)O)[C@]1(C(=O)Nc3ccc(C#CC4(O)CCCCCC4)cc31)[C@H]2c1ccc(O)cc1`, the composite z-score is 0.871 in [1]; 3.14 in assay [5]; -0.142 in assay [7]; -0.292 in [8]; 0.0139 in assay [9]; 0.192 in [10]. In addition, the z-score was -0.386 (inactive) in assay [2], -1.22 (inactive) in [3], -1.76 (inactive) in assay [4] and 2.04 (inactive) in assay [6].

With `Cc1ccccc1C(O)C1C=CC2C(=O)N(c3ccccc3)C(=O)C2N1Nc1ccc([N+](=O)[O-])cc1` (stereo not given), the composite z-score in assay [1] is 1.45; in assay [5], 3.39; in assay [7] it was 0.0839; in assay [8], 0.327; in assay [9] it was 1.05; in [10], 0.156. The z-score was -0.715 (inactive) in [2], 0.796 (inactive) in assay [3], 2.67 (inactive) in [4] and 0.13 (inactive) in assay [6].

For `[N-]=[N+]=NCc1ccccc1[C@H]1OC(c2ccc(OCCCO)cc2)=N[C@@]1(Cc1ccccc1)C(=O)NCCN1CCOCC1`, the composite z-score was 1.53 in assay [1]; 3.34 in assay [5]; 0.443 in assay [7]; 0.52 in [8]; 1.09 in assay [9]; -0.0329 in [10]. Also, the z-score in assay [2] is -1.07 (inactive); in assay [3], -0.864 (inactive); in assay [4], -0.31 (inactive); in [6], 1.12 (inactive).

For the molecule `COc1ccc(C#Cc2ccc3c(c2)[C@]2(C(=O)N3)[C@H](C(=O)Nc3nc4ccccc4s3)[C@H]3C(=O)O[C@H](c4ccccc4)[C@H](c4ccccc4)N3[C@@H]2c2ccccc2OCCO)cc1`, the composite z-score in assay [1] was 1.36; in assay [5], 3.08; in assay [7], -0.0949; in [8], 0.486; in assay [9], 1.13; in assay [10], -0.106. The z-score in assay [2] is 2.56 (inactive); in [3], 1.53 (inactive); in assay [4], 1.59 (inactive); in assay [6] it was 2.62 (inactive).

`CCOC(=O)C1=CC[C@@H](c2ccccc2)N(S(=O)(=O)c2ccc(C)cc2)[C@H]1c1cccc(OC)c1`: the composite z-score is 1.06 in assay [1]; 2.19 in assay [5]; 0.116 in assay [7]; -0.266 in assay [8]; 0.618 in [9]; -0.0407 in [10]. Further, the z-score is 0.498 (inactive) in [2], 1.52 (inactive) in [3], 2.05 (inactive) in assay [4] and -0.439 (inactive) in [6].

As for `C=C(COC)C(=O)CC[C@@H](OC(=O)c1cccnc1)c1ccccc1OCCO`, the composite z-score in assay [1] is 0.409; in [5], -0.135; in assay [7], 0.0789; in assay [8] it was 0.879; in assay [9] it was -0.302; in assay [10] it was -0.0828. Also, the z-score was -0.587 (inactive) in [2], -1.7 (inactive) in [3], -0.369 (inactive) in [4] and 0.0506 (inactive) in assay [6].

Regarding `CCc1cccc(NC(=O)O[C@H]2[C@H](OC(=O)Nc3ccccc3)[C@H](OC(=O)Nc3ccccc3)[C@@H](OC)O[C@@H]2CO)c1`, the composite z-score is 1.5 in assay [1]; 3.48 in assay [5]; 0.0166 in [7]; 0.349 in [8]; 1.08 in [9]; -0.0968 in assay [10]. For the same molecule, the z-score is 1.22 (inactive) in assay [2], 1.72 (inactive) in assay [3], 8.61 (active) in assay [4] and -0.728 (inactive) in [6].

On to `COCCOC(=O)N1C(=O)[C@@]2(c3cc(C#CCNC(N)=O)ccc31)[C@H](c1ccc(OCCO)cc1)N1[C@H](c3ccccc3)[C@H](c3ccccc3)OC(=O)[C@H]1[C@@H]2C(N)=O`, for which the composite z-score in assay [1] worked out at 0.981; in assay [5] it was 1.92; in [7], 0.221; in assay [8], 0.228; in [9], 0.542; in [10] it was 0.387. The z-score in assay [2] is 2.18 (inactive); in [3], 1.16 (inactive); in assay [4], 2.29 (inactive); in [6] it was 1.11 (inactive).

As to `CC(C)(C)OC(=O)CC[C@]1(C(=O)N2CCCCC2)COC(c2ccc(OCCCO)cc2)=N1`, the composite z-score was 1.47 in assay [1]; 3.57 in assay [5]; 0.066 in assay [7]; 0.318 in assay [8]; 0.79 in assay [9]; -0.0139 in assay [10]. For the same molecule, the z-score in assay [2] is -1.1 (inactive); in assay [3], -0.878 (inactive); in assay [4], -1.57 (inactive); in [6], 0.992 (inactive).

Consider `CN1C(=O)C2C(C1=O)C1C=C(CCCO)C2C(C2CC2)N1Cc1cc2c(cc1Br)OCO2` (stereo not given), for which the composite z-score was found to be 0.84 in assay [1]; 2.82 in assay [5]; 0.183 in assay [7]; 0.304 in [8]; 0.699 in [9]; 0.0185 in assay [10]. In addition, the z-score in [2] was -3.43 (inactive); in assay [3], -1.03 (inactive); in assay [4], -0.932 (inactive); in assay [6], 0.307 (inactive).

On to `CCCCC=C[C@@H](NC(=O)c1ccccc1)c1ccccc1`, for which the composite z-score in assay [1] was 1.04; in [5], 3.51; in assay [7], -0.0261; in assay [8] it was -0.328; in [9], 1.09; in assay [10], 0.0488. Also, the z-score in assay [2] is 0.409 (inactive); in assay [3], 0.336 (inactive); in assay [4] it was 0.889 (inactive); in assay [6], -1.37 (inactive).

As to `C=C(CCCC)/C(=C/C[C@H](OC(C)=O)c1ccc(OCCO)cc1)c1cc(C(=O)OC)ccc1OC`, the composite z-score in assay [1] was 1.25; in assay [5], 2.36; in assay [7] it was -0.0238; in [8], 0.917; in [9], 0.563; in [10], -0.115. Moreover, the z-score in assay [2] was 0.966 (inactive); in [3], -0.628 (inactive); in [4] it was -0.59 (inactive); in assay [6], 0.54 (inactive).
